Here are results for nine molecules from PubChem BioAssay (NCI).

Compounds without any hit were thinned out: in the full panel of roughly 79,000, 15% have a hit. Unmarked numbers belong to inactive results. Calls of active or inactive are those of the source. Cut-off read from the data, not from the text of the source: active = growth inhibition above about 70%; inactive = the rest.

Test [1] is described as follows: NCI Yeast Anticancer Drug Screen. Data for the rad50 strain (AID 155).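 Note: 0% = growth of vehicle-only cultures of the same strain.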 The conditions noted are these: S. cerevisiae rad50 strain growth inhibition, stronger effect = higher value. An outline of the steps: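 Growth of the mutant yeast was measured after compound exposure and referenced to vehicle-treated cultures.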
Test [2] in a line: NCI Yeast Anticancer Drug Screen. Data for the mec2-1 strain (AID 157). Conditions: S. cerevisiae mec2-1 strain, stronger effect = higher value. An outline of the steps:
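Strain: mec2-1 (DNA repair/cell cycle alteration). Compound exposure, then growth measured; inhibition expressed relative to vehicle.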

Test [3] is described as follows: NCI Yeast Anticancer Drug Screen. Data for the sgs1 mgt1 strain (AID 161).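 Note: 0% = growth of cultures given vehicle only.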 The conditions noted are these: S. cerevisiae sgs1 mgt1 strain, stronger effect = higher value. An outline of the steps: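 Genetically altered yeast, compound exposure, growth inhibition relative to vehicle.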
Test [4] is described as follows: NCI Yeast Anticancer Drug Screen. Data for the cln2 rad14 strain (AID 165).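 Note: 0% = growth equal to vehicle treated cultures.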 Conditions: S. cerevisiae cln2 rad14 strain, stronger effect = higher value. An outline of the steps: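 Compounds are applied to the cln2 rad14 yeast strain, and growth is then compared with that of vehicle-treated cultures to give inhibition.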
Test [5] is described as follows: NCI Yeast Anticancer Drug Screen. Data for the bub3 strain (AID 167). The conditions noted are these: S. cerevisiae bub3 mutant strain, stronger effect = higher value. A digest of the protocol: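 Whole-cell yeast assay. The mutant strain was incubated with compounds, and growth inhibition was determined by comparison with vehicle-treated cells.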
Test [6] can be described thus: NCI Yeast Anticancer Drug Screen. Data for the mlh1 rad18 strain (AID 175). Conditions: S. cerevisiae mlh1 rad18 strain growth inhibition, stronger effect = higher value. A digest of the protocol: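 Read-out is yeast growth inhibition, calculated against vehicle-only controls. The compound was applied to a strain engineered with DNA damage repair alterations.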
The mark [7] stands for this setting: at 5.0 µM (retest, dose inferred, filed as 0.5).
[8] abbreviates: at 50.0 µM (retest, dose inferred, filed as 5.0).

For the molecule `CP(=O)(c1ccccc1)c1ccccc1`, the growth inhibition in test [1] (setting [7]) is -20%; in test [1] (setting [8]), -17%; in test [1] (at 50.0 µM) it was 12.3%; in test [2] (setting [7]) it was -1%; in test [2] (setting [8]), 5%; in test [2] (at 50.0 µM), 13.2%. In addition, the growth inhibition in test [3] (setting [7]) was -21%; in test [3] (setting [8]) it was -14%; in test [3] (at 50.0 µM), 18.4%; in test [4] (setting [7]), 18%; in test [4] (setting [8]) it was -12%; in test [4] (at 50.0 µM), 6.05%. For the same molecule, the growth inhibition is -22% in test [5] (setting [7]); -20% in test [5] (setting [8]); 5.05% in test [5] (at 50.0 µM); -24% in test [6] (setting [7]); -25% in test [6] (setting [8]); 41.8% in test [6] (at 50.0 µM).
With `C1CCC2[N-]CC3CCCCC3[N-]CC3CCCCC3[N-]CC3CCCCC3[N-]CC2C1.[Cl][Fe]([Cl])([Cl])[Cl].[Fe+6]` (configuration not stated), the growth inhibition in test [1] (setting [7]) is 41%; in test [1] (setting [8]), 97% (active); in test [1] (at 50.0 µM), 96.3% (active); in test [2] (setting [7]) it was 10%; in test [2] (setting [8]) it was 98% (active); in test [2] (at 50.0 µM), 98.5% (active). The growth inhibition in test [3] (setting [7]) was 25%; in test [3] (setting [8]) it was 98% (active); in test [3] (at 50.0 µM) it was 98.5% (active); in test [4] (setting [7]) it was 0%; in test [4] (setting [8]), 96% (active); in test [4] (at 50.0 µM), 96.8% (active). Also, the growth inhibition in test [5] (setting [7]) is -3%; in test [5] (setting [8]), 97% (active); in test [5] (at 50.0 µM), 97.5% (active); in test [6] (setting [7]) it was 26%; in test [6] (setting [8]), 98% (active); in test [6] (at 50.0 µM), 97.7% (active).
Regarding `COc1ccc(CC2c3cc4c(cc3CCN2C)OCO4)c(C=O)c1OC` (configuration not stated), the growth inhibition in test [1] (setting [7]) is -2%; in test [1] (setting [8]) it was -4%; in test [1] (at 50.0 µM), 82% (active); in test [2] (setting [7]), -1%; in test [2] (setting [8]) it was -1%; in test [2] (at 50.0 µM) it was 86.7% (active). In addition, the growth inhibition in test [3] (setting [7]) is -1%; in test [3] (setting [8]), -3%; in test [3] (at 50.0 µM) it was 83.3% (active); in test [4] (setting [7]) it was -4%; in test [4] (setting [8]) it was -11%; in test [4] (at 50.0 µM) it was 84.7% (active). Further, the growth inhibition was -2% in test [5] (setting [7]); 1% in test [5] (setting [8]); 57.3% in test [5] (at 50.0 µM); -2% in test [6] (setting [7]); -4% in test [6] (setting [8]); -38.8% in test [6] (at 50.0 µM).
Consider `N#CC1Sc2ccccc2N1C(=O)c1ccccc1` (configuration not stated), for which the growth inhibition in test [1] (setting [7]) was -2%; in test [1] (setting [8]), 3%; in test [1] (at 50.0 µM), 96.6% (active); in test [2] (setting [7]), -15%; in test [2] (setting [8]), -6%; in test [2] (at 50.0 µM), 91% (active). For the same molecule, the growth inhibition was -2% in test [3] (setting [7]); -19% in test [3] (setting [8]); 93% (active) in test [3] (at 50.0 µM); -12% in test [4] (setting [7]); -19% in test [4] (setting [8]); 78% (active) in test [4] (at 50.0 µM). For the same molecule, the growth inhibition was -10% in test [5] (setting [7]); 4% in test [5] (setting [8]); 84.2% (active) in test [5] (at 50.0 µM); -12% in test [6] (setting [7]); -5% in test [6] (setting [8]); 98% (active) in test [6] (at 50.0 µM).
With `CN(C)CC(CN(C)C)C(=O)C1CCCCC1`, the growth inhibition was 25% in test [1] (setting [7]); 90% (active) in test [1] (setting [8]); 81.2% (active) in test [1] (at 50.0 µM); 2% in test [2] (setting [7]); 96% (active) in test [2] (setting [8]); 94.7% (active) in test [2] (at 50.0 µM). Moreover, the growth inhibition in test [3] (setting [7]) was -9%; in test [3] (setting [8]), 71% (active); in test [3] (at 50.0 µM), 76.8% (active); in test [4] (setting [7]), 19%; in test [4] (setting [8]), 89% (active); in test [4] (at 50.0 µM) it was 10.3%. For the same molecule, the growth inhibition in test [5] (setting [7]) was 7%; in test [5] (setting [8]), 98% (active); in test [5] (at 50.0 µM), 23.2%; in test [6] (setting [7]), 12%; in test [6] (setting [8]), 95% (active); in test [6] (at 50.0 µM) it was 96.6% (active).
In the case of `Oc1ccc(COCCBr)c2cccnc12`, the growth inhibition is 8% in test [1] (setting [7]); 98% (active) in test [1] (setting [8]); 98.8% (active) in test [1] (at 50.0 µM); -2% in test [2] (setting [7]); 99% (active) in test [2] (setting [8]); 99.5% (active) in test [2] (at 50.0 µM). For the same molecule, the growth inhibition is 4% in test [3] (setting [7]); 99% (active) in test [3] (setting [8]); 99.2% (active) in test [3] (at 50.0 µM); 8% in test [4] (setting [7]); 98% (active) in test [4] (setting [8]); 98.5% (active) in test [4] (at 50.0 µM). Moreover, the growth inhibition in test [5] (setting [7]) is 1%; in test [5] (setting [8]), 98% (active); in test [5] (at 50.0 µM), 99.2% (active); in test [6] (setting [7]), 30%; in test [6] (setting [8]), 99% (active); in test [6] (at 50.0 µM), 99.2% (active).
Consider `CC(O)CCc1nc2ccccc2[nH]1` (configuration not stated), for which the growth inhibition in test [1] (setting [7]) was 3%; in test [1] (setting [8]), -4%; in test [1] (at 50.0 µM), 17.3%; in test [2] (setting [7]), 2%; in test [2] (setting [8]), -3%; in test [2] (at 50.0 µM) it was 3.15%. Further, the growth inhibition in test [3] (setting [7]) is -1%; in test [3] (setting [8]), 0%; in test [3] (at 50.0 µM), -1.3%; in test [4] (setting [7]), 2%; in test [4] (setting [8]), 27%; in test [4] (at 50.0 µM), 57.2%. Further, the growth inhibition in test [5] (setting [7]) was 3%; in test [5] (setting [8]), 6%; in test [5] (at 50.0 µM), -6.65%; in test [6] (setting [7]) it was 0%; in test [6] (setting [8]) it was -8%; in test [6] (at 50.0 µM), 11.7%.
Take `COc1cc(C2CC(=O)c3ccccc3O2)ccc1O` (configuration not stated): the growth inhibition in test [1] (setting [7]) was 0%; in test [1] (setting [8]), 98% (active); in test [1] (at 50.0 µM), 89% (active); in test [2] (setting [7]), 10%; in test [2] (setting [8]) it was 99% (active); in test [2] (at 50.0 µM), 92.7% (active). Also, the growth inhibition in test [3] (setting [7]) was 17%; in test [3] (setting [8]), 98% (active); in test [3] (at 50.0 µM), 92.2% (active); in test [4] (setting [7]), -16%; in test [4] (setting [8]), 97% (active); in test [4] (at 50.0 µM), 88.7% (active). Further, the growth inhibition in test [5] (setting [7]) is 26%; in test [5] (setting [8]), 97% (active); in test [5] (at 50.0 µM), 90.7% (active); in test [6] (setting [7]) it was 15%; in test [6] (setting [8]), 98% (active); in test [6] (at 50.0 µM) it was 89.5% (active).
On to `CC1=C(C(=O)Nc2ccccc2)C(c2cc(Cl)cc(Cl)c2)C(C(=O)Nc2ccccc2)=C(C)N1`, for which the growth inhibition in test [1] (setting [7]) was 2%; in test [1] (setting [8]), 2%; in test [1] (at 50.0 µM) it was 87% (active); in test [2] (setting [7]) it was 19%; in test [2] (setting [8]), 19%; in test [2] (at 50.0 µM), 85.5% (active). Further, the growth inhibition is 11% in test [3] (setting [7]); 11% in test [3] (setting [8]); 83% (active) in test [3] (at 50.0 µM); 5% in test [4] (setting [7]); 5% in test [4] (setting [8]); 63.1% in test [4] (at 50.0 µM). Also, the growth inhibition is -11% in test [5] (setting [7]); -11% in test [5] (setting [8]); 63.4% in test [5] (at 50.0 µM); -4% in test [6] (setting [7]); -4% in test [6] (setting [8]); 74.1% (active) in test [6] (at 50.0 µM).
